# Source: PubChem BioAssay AID1745848 (National Center for Advancing Translational Sciences (NCATS), 2022)
# The campaign covered roughly 2,100 compounds. About 940 (45%) were called active. Inconclusive results (about 48%) are left out. So high a share suggests a set chosen from earlier hits. The list shows a part of the results. Values without a mark were called inactive. The call rests on the fitted dose curve; in most records, active means well fitted inhibition curve with a large enough effect; inconclusive means small, poorly fitted or top-dose-only effect; inactive means no such curve, though single readings can be large or run the other way.
# Assay: Confirmatory qHTS for Inhibitors of ATXN expression; further: nearly all actives have a fitted effect of over 65% in size;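 on activity change, negative = inhibition: 0% = DMSO vehicle wells and -100% = medium-only wells without cells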
# Details: ATXN2-luciferase reporter cells, luminescence, 24 h; series mostly up to 11.5 µM; activity change, negative = inhibition: at the top concentration
# In short: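 Cells carrying ATXN2-luciferase reporter exposed 24 h at 37 C to compound. Viability then read by CellTiter-Fluor (25 uM GF-AFC, 30 min), followed by SteadyGlo luminescence; medium-only wells set 100% inhibition.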
# Potency means the concentration at half of the fitted maximal effect.
Structure (SMILES),Potency,"activity change, negative = inhibition"
Cc1ccc(NS(=O)(=O)c2ccc(C(=O)NNC(=O)c3ccccc3O)cc2)cc1,14.1 µM (active),–
C(=NN1CCCCCC1)c1ccc2ccccc2n1,–,-96.8% [at 57.5 µM]
CS/C(=C\[N+](=O)[O-])Nc1ccc(OC(F)(F)F)cc1,11.2 µM (active),–
COc1ccc(N=Cc2cc3c(cc2O)OC(N)=C(C#N)C3c2ccccc2)cc1 (stereo not given),–,-25.5%
CSc1nc(C)cc(OCC(=O)N/N=C/c2ccccc2O)n1,2 µM (active),–
Cc1ccc(/C=C2\SC(=S)N(CCCC(=O)NC3CCCC3)C2=O)cc1,1.41 µM (active),–
CCCCOC(=O)/C=C\C(=O)NC(N)=O,17.8 µM (active),–
CC(C)(O)C#Cc1ccc([C@@H]2C[C@H]3CN(c4ccccc4)C(=O)[C@]34CCCN24)s1,5.01 µM (active),–
COc1ccc(-c2oc3c(OC)c(OC)c(OC)c(O)c3c(=O)c2OC)cc1OC,10 µM (active),–
COc1cc(/C=C/c2ccc3cccc(O)c3n2)cc(OC)c1OC,–,-20.7% [at 57.5 µM]
COc1ccccc1/C=C\C(=O)NCC(=O)N/N=C/c1cccc(OC)c1O,12.6 µM (active),–
CC(=O)c1cccc(NC(=O)C2Cc3c(-c4cccc(C(C)=O)c4)ccnc3O2)c1 (stereo not given),–,-14.3%
O=C(NC(Nc1nc2ccc([N+](=O)[O-])cc2s1)(C(F)(F)F)C(F)(F)F)c1ccccc1,0.355 µM (active),–
CCOc1ccc(/C=C/[N+](=O)[O-])c2ccccc12,15.8 µM (active),–
O=C(N/N=C/c1cc(Br)cc(Cl)c1O)c1ccc2c(c1)OCO2,3.98 µM (active),–
CCOc1ccc2[nH]c3c(NCCc4ccc(OC)c(OC)c4)ncnc3c2c1,15.8 µM (active),–
COc1cccc(/C=N/NC(=O)c2cc(-c3ccccn3)nc3ccccc23)c1O,2.82 µM (active),–
Cc1[nH]n(-c2ccccc2)c(=O)c1C=Nc1cccc2cccnc12,1.78 µM (active),–
COc1ccc(Cc2nnc(N/N=C/c3ccccc3O)[nH]c2=O)cc1OC,1.58 µM (active),–
Nc1cccc2nc3ccccc3cc12,7.94 µM (active),–

Structure (SMILES),Potency,"activity change, negative = inhibition"
CCOCCn1ccc2c(OCC(=O)Nc3ccc(OC)c(OC)c3)cccc2c1=O,–,-16.3%
Cc1ccc(/C=N/NC(=O)C2=NNC(c3ccccc3)(c3ccccc3)C2)c(O)c1,2.82 µM (active),–
CC1(C(=O)N/N=C/c2ccc([N+](=O)[O-])o2)CC1(Br)Br (stereo not given),22.4 µM (active),–
Cc1ccc(C)n1-c1ccc(C(=O)N2CCC(C(N)=O)CC2)cc1,–,0.758%
O=C(N/N=C/c1ccc([N+](=O)[O-])s1)c1ccccc1,12.6 µM (active),–
COc1ccc(/C=C2\SC(=S)N(CCCC(=O)Nc3ccccn3)C2=O)cc1OC,14.1 µM (active),–
Cc1cccc(Nc2nc(N)nc(CCl)n2)c1C,–,-14.3%
Oc1c(C(Nc2nccs2)c2ccc(C(F)(F)F)cc2)ccc2cccnc12 (stereo not given),1.78 µM (active),–
COc1ccc(OC)c(NC(=O)COC(=O)c2c3c(nc4ccccc24)CCCC3)c1,3.16 µM (active),–
CC(C)C[C@H](N)c1cn([C@@H](CCCCN)C(=O)N2CCNCC2)nn1,–,-10.6%
Cc1[nH]c2ccccc2c1SCc1nnc(SCc2ccc(Cl)cc2)n1C,31.6 µM (active),–
Cc1occc1C(=O)N/N=C/c1c(O)ccc2ccccc12,1.78 µM (active),–
CSCc1nnc(NC(=O)c2ccc(S(=O)(=O)N3CCCCC3C)cc2)o1 (stereo not given),20 µM (active),–
CCN(CC)CCNC(=O)CCc1c(C)nc2c(c(C)nn2-c2ccc(C)cc2)c1C,3.16 µM (active),–
Cn1c(/C=C/c2ccc(Cl)cc2Cl)c([N+](=O)[O-])c(=O)n(C)c1=O,11.2 µM (active),–
CC(C)(C)NCC(=Cc1ccccc1)C(=O)c1ccccc1,1.41 µM (active),–
CC(=O)Oc1ccc(N(C(C)=O)S(=O)(=O)c2ccc(C)cc2C)c2ccccc12,31.6 µM (active),–
COc1cc(OC)cc(-c2cc3nc(C)c(CCC(=O)O)c(C)n3n2)c1,0.562 µM (active),–
Cc1ccc(O)c(CNCCNCc2cc(C)ccc2O)c1,14.1 µM (active),–
Cc1c(OCC(=O)NC2CC(C)(C)NC(C)(C)C2)ccc2c1oc(=O)c1ccccc12,2.82 µM (active),–

Structure (SMILES),Potency,"activity change, negative = inhibition"
COc1cccc(C=NNC(=O)c2ccncc2)c1O,15.8 µM (active),–
O=C(N/N=C/c1c(O)ccc2ccccc12)c1cccnc1,3.16 µM (active),–
CC(=O)NC(c1ccco1)c1cc(Cl)c2cccnc2c1O (stereo not given),3.16 µM (active),–
COc1cc(C=CC(=O)c2cc(OC)c(OC)c(OC)c2)cc(OC)c1OC,8.91 µM (active),–
NS(=O)(=O)c1ccc(CCNC(=O)COC(=O)/C=C/c2cc(Br)ccc2F)cc1,–,-3.85%
CC1=NN(c2nc3ccccc3[nH]2)C(=O)C1Cc1ccccc1 (stereo not given),2 µM (active),–
NC(Cc1ccc(C(F)(F)F)cc1)c1csc(Nc2nccc(C(F)(F)F)n2)n1 (stereo not given),3.55 µM (active),–
Cc1sc(NC(=O)c2cc(-c3ccc(Cl)cc3)nc3ccccc23)c(C(N)=O)c1C,7.08 µM (active),–
CCC(=O)NC(C)c1cc(Cl)c2cccnc2c1O (stereo not given),1.78 µM (active),–
Cc1n(Cc2ccccc2)c2ccccc2[n+]1Cc1ccccc1,–,-27.8%
COc1ccc(/C=C/C(O)=C2/C(=O)N(C)C3(C)CC2c2ccccc2O3)cc1 (stereo not given),20 µM (active),–
CC(=O)c1ccc(NC(=O)COC(=O)c2c3c(nc4ccccc24)/C(=C\c2cccs2)CCC3)cc1,20 µM (active),–
O=C(CN1C(=O)c2ccccc2S1(=O)=O)Nc1ncc(Cl)cc1Cl,2.82 µM (active),–
Cn1c(NCCN2CCCC2)nc2cc(-c3ccsc3)sc2c1=O,28.2 µM (active),–
Oc1ccc(C2CNCc3sccc32)cc1O (stereo not given),–,-15.3% [at 57.5 µM]
Oc1cccc(C(Nc2nccs2)c2ccc3cccnc3c2O)c1 (stereo not given),2.51 µM (active),–
Cc1cc(C(=O)N/N=C/c2cc(Br)cc(Br)c2OC(=O)c2cccc(F)c2)n[nH]1,3.16 µM (active),–
COc1ccc(-c2csc(N(CCCN3CCOCC3)C(=O)c3ccco3)n2)cc1,3.16 µM (active),–
Cc1cc(C)cc(NC(=O)CCc2nc3sc4c(c3c(=O)[nH]2)CCCC4)c1,0.708 µM (active),–
O=C(N/N=C\c1c(O)ccc2ccccc12)c1ccc(Cn2cccn2)o1,0.708 µM (active),–
